In the library only some 1.3% were active in any assay of this set; here they are far more common.
Efflux pump mplx = inhibitors of Candida efflux pumps in yeast, primary screen, S. cerevisiae, Nile Red, multiplex; AID 485275, 2010; 0.44% of 330,000 active; inhibition, % at 10 µM; S. cerevisiae Candida pump triplex;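 active means plate passing quality check with inhibition over a set limit, or well fluorescence over plate mean plus 4 SD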;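 further: Nile Red retained in pooled yeast measured as flow cytometry median fluorescence; 0% = buffer negative control and 100% = Enniatin B positive control; higher means more Nile Red kept so more efflux inhibition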
CIT2-GFP yeast = modulators of CIT2-GFP expression in yeast, primary screen, S. cerevisiae, GFP fusion, multiplex flow cytometry, MLPCN library; S. cerevisiae CIT2-GFP strain, 3 h; 100 means same as DMSO wells; GFP response vs DMSO, % at 10 µM; 0.065% of 320,000 active; AID 2029, 2009;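 active means GFP response relative to DMSO above a set limit, near the screen mean plus 3 SD, cut at about 150% in these data; inconclusive means Fewer than 70 cells measured for a yeast strain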;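 further: ratio of well median GFP fluorescence to mean of DMSO wells on the plate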
RPL19A-GFP yeast = RPL19A-GFP expression modulators in yeast, primary screen, cell-based, S. cerevisiae, multiplex flow cytometry, MLPCN | AID 2025, 2009 | 0.3% of 330,000 active | percent response vs DMSO, % at 10 µM | S. cerevisiae RPL19A-GFP strain, 3 h; stronger effect = lower value;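 active means percent response vs DMSO below 50%; inconclusive means fewer than 70 events counted for the yeast strain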;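 further: median channel GFP fluorescence of the barcoded RPL19A-GFP strain; ratio of sample median GFP to plate DMSO average so 100% = DMSO; lower means less RPL19A-GFP as with rapamycin TOR inhibition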
AGP1-GFP MLPCN = modulators of AGP1-GFP expression in yeast TOR pathway, primary screen, cell-based, multiplex flow cytometry, S. cerevisiae, MLPCN library; GFP response vs DMSO, % at 10 µM; 3 h; GFP as percent of DMSO wells; 0.02% of 320,000 active; AID 2066, 2009;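 active means GFP response relative to DMSO above a set limit, near screen average plus 3 SD, cut at about 150% in these data; inconclusive means fewer than 70 cells counted for the yeast strain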;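 further: median GFP channel fluorescence of the gated AGP1 strain per well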
LAP4-GFP MLPCN = modulators of LAP4-GFP expression in yeast, primary screen, S. cerevisiae, multiplex flow cytometry, MLPCN library | 3 h; median GFP as percent of DMSO wells | GFP response vs DMSO, % at 10 µM | 0.34% of 320,000 active | AID 2023, 2009;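 active means GFP response vs DMSO above a set limit, about the screen mean plus 3 SD, cut at about 150% in these data; inconclusive means under 70 cell events counted for the yeast strain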
MEP2-GFP yeast = modulators of MEP2-GFP levels in yeast, primary screen, S. cerevisiae, multiplex flow cytometry, MLPCN library; S. cerevisiae MEP2-GFP strain, 3 h; 100% = DMSO control level; GFP response vs DMSO, % at 10 µM; 0.51% of 330,000 active; AID 2016, 2009;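 active means GFP response versus DMSO above a set limit, roughly screen mean plus 3 SD, cut at about 180% in these data; inconclusive means fewer than 70 cells counted for a yeast strain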;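 further: median GFP fluorescence of the barcode-gated MEP2-GFP cells per well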
Cmpd fluor yeast = counter-screen for efflux pump inhibitors: compound fluorescence | shares compounds with Efflux pump mplx | S. cerevisiae AD/pABC3, flow cytometry | fluorescence ratio to DMSO, % at 10 µM | 4% of 1,700 active;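 active means fluorescence ratio to DMSO above its plate's cutoff, the plate mean ratio plus 5 SD, cut at about 210% in these data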;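 further: unstained yeast with no Nile Red so the signal is compound autofluorescence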
CaMdr1 efflux inh = inhibitors of Candida albicans Mdr1 efflux, confirmation, flow cytometry, singleplex, Cherry Pick1 set | shares compounds with Efflux pump mplx | S. cerevisiae AD/CaMDR1, Nile Red efflux | inhibition, % at 10 µM | 1% of 1,700 active; in the data active means inhibition above about 26%;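 further: 0% = DMSO vehicle and 100% = reference inhibitor; higher means more Nile Red retained so more efflux inhibition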
Cdr2 pump inh = inhibitors of Candida albicans Cdr2 efflux pump, confirmation, S. cerevisiae AD/CaCDR2, flow cytometry, cherry pick 1, singleplex; Nile Red retention ratio vs DMSO, % at 10 µM; AID 588520, 2011; 4% of 1,700 active; Nile Red retention; shares compounds with Efflux pump mplx; in the data active means Nile Red retention ratio vs DMSO above about 190%;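 further: higher ratio means more blocking of Cdr2 efflux of the dye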
Cdr1 pump inh = inhibitors of Candida albicans Cdr1 efflux pump, confirmation, S. cerevisiae AD/CaCDR1, flow cytometry, cherry pick 1, singleplex; inhibition, % at 10 µM; Nile Red efflux; shares compounds with Efflux pump mplx; 1% of 1,700 active;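 active means inhibition above the screen-wide mean plus twice its standard deviation, cut at about 32% in these data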
The depositor's hits bear a star; ? = inconclusive; · = no result shown.

SMILES | Efflux pump mplx | CIT2-GFP yeast | RPL19A-GFP yeast | AGP1-GFP MLPCN | LAP4-GFP MLPCN | MEP2-GFP yeast | Cmpd fluor yeast | CaMdr1 efflux inh | Cdr2 pump inh | Cdr1 pump inh
O=C(CN1CCN(CCOCCO)CC1)N1c2ccccc2Sc2ccc(Cl)cc21 | 1.4* | 94.7 | 97.8 | 100.5 | 99.4 | 90.0 | 105.0 | -0.2 | 103.6 | 0.0
COc1cc(NC(=O)c2cc(-c3ccccc3)nc3c2cnn3C(C)C)cc(OC)c1OC | 1.0* | 85.8 | 97.6 | 96.4 | 91.8 | 100.5 | 100.2 | -0.2 | 99.3 | -0.5
NS(=O)(=O)c1ccc(NC(=S)N2CCN(c3ccccc3)CC2)cc1 | 3.6* | 102.2 | 104.8 | 107.8 | 105.3 | 106.4 | 104.0 | -0.1 | 98.7 | 0.0
CCN(CC)Cc1c(O)ccc2c(=O)c(Oc3ccccc3OC)coc12 | 0.0 | 103.3 | 99.0 | 102.4 | 101.2 | 100.2 | · | · | · | ·
CCOC(=O)c1c(NC(=O)COC(=O)c2ccncc2)sc(C)c1C | 0.5* | 93.7 | 106.3 | 97.9 | 99.9 | 105.0 | 95.3 | -0.3 | 101.5 | 0.0
O=C(Nc1ccccc1Cl)c1cc(S(=O)(=O)N2CCCCC2)ccc1N1CCOCC1 | 1.2* | 96.3 | 97.4 | 94.2 | 87.7 | 96.6 | 97.8 | 0.1 | 104.2 | 0.1
COc1ccccc1N1CCN(C(=O)c2cc(-c3cccs3)on2)CC1 | 0.7* | 82.7 | 94.9 | 89.3 | 103.5 | 101.5 | 100.0 | -0.1 | 122.6 | 0.1
S=C(/N=c1/sccn1Cc1ccccc1)NC1CC1 | 1.3* | 101.2 | 96.0 | 91.5 | 110.7 | 97.5 | 101.1 | -0.1 | 106.3 | 0.0
CCCN(CCC)CCNS(=O)(=O)c1ccc2c(c1)CCN2C(=O)C1CCC1 | -0.1 | 104.5 | 96.4 | 99.4 | 101.3 | 99.6 | 106.8 | 0.1 | 99.6 | 0.1
Cc1nn(C)cc1/C=N\NC(=O)c1csc2c1CCCC2 | 7.4* | 94.9 | 97.6 | 96.9 | 87.3 | 84.1 | 109.5 | 0.0 | 106.0 | -0.1
COc1cccc(-c2sc3cc(OC)c(OC)cc3c2-c2ccc(OCCN3CCCCC3)cc2)c1 | 0.7 | · | · | · | · | · | 98.2 | -0.1 | 116.4 | 0.1
O=C(C1CCC1)N1CCc2cc(S(=O)(=O)Nc3ccc4c(c3)OCCO4)ccc21 | -0.1 | · | 100.0 | 100.9 | 86.2 | 94.0 | 111.5 | 0.1 | 95.1 | -0.1
COc1cc(/C=C2\SC(=S)N(CC(=O)NC3=NCCS3)C2=O)cc(OC)c1OC | 0.0 | 105.3 | 106.0 | 101.8 | 88.6 | 106.5 | · | · | · | ·
CCc1ccccc1NC(=O)CN1C(=O)c2ccccc2S1(=O)=O | 0.3 | 92.3 | 103.5 | 93.3 | 89.5 | 102.5 | · | · | · | ·
Cc1cc(Cl)ccc1NC(=O)CSc1nnc(-c2ccncc2)n1Cc1ccco1 | 0.3 | 93.2 | 93.3 | 94.9 | 87.0 | 95.2 | · | · | · | ·
Cc1ccc(CNS(=O)(=O)c2ccc3c(c2)CCN3C(=O)C2CCC2)cc1 | 0.1 | 94.2 | 99.4 | 95.7 | 90.9 | 90.9 | 101.8 | -0.3 | 99.3 | 0.0
CC(=O)Nc1ccc(S(=O)(=O)Nn2cnnc2)cc1 | 0.0 | 121.0 | 104.1 | 109.2 | 115.6 | 117.5 | · | · | · | ·
CC(C)(C)C(=O)CSc1nc2c(c(-c3cccs3)c1C#N)CCC2 | 0.5* | 99.0 | 102.6 | 99.4 | 93.1 | 94.3 | 104.7 | 0.1 | 110.2 | 0.0
COc1ccc(N2CCN(C(=O)[C@@H]3CCCN3C3=NS(=O)(=O)c4ccccc43)CC2)cc1 | 0.1 | 98.7 | 97.5 | 106.1 | 103.0 | 104.1 | · | · | · | ·
CC(C)C(=O)N[C@@H]1c2ccccc2CC[C@H]1OCc1ccccc1 | -0.1 | · | · | · | · | · | · | · | · | ·
CC(C)(C)NC(=O)CSCc1c(Cl)cccc1Cl | 0.2 | 109.2 | 113.8 | 93.0 | 91.7 | 94.8 | · | · | · | ·
O=S(=O)(NCCc1cn2ccccc2n1)c1ccc(F)c(C(F)(F)F)c1 | 0.5* | 112.9 | 97.3 | 101.4 | 91.1 | 96.1 | 101.7 | 0.0 | 116.0 | 0.0
Nc1c(C(=O)Nc2ccccc2Cl)nnn1-c1ccc2c(c1)OCCO2 | 0.0 | 101.2 | 107.4 | 101.2 | 102.1 | 110.0 | · | · | · | ·
O=C(Cn1cncn1)NCc1cccc2ccccc12 | 0.9* | 95.5 | 97.4 | 95.7 | 91.4 | 96.6 | 101.2 | -0.1 | 107.2 | 0.0
Cn1c(SCC(=O)N/N=C/c2ccc([N+](=O)[O-])s2)nnc1-c1ccc(Cl)cc1 | 15.8* | 114.2 | 103.2 | 93.4 | 109.8 | 151.0 | 111.2 | -0.3 | 126.7 | 0.2
SMILES | Efflux pump mplx | CIT2-GFP yeast | RPL19A-GFP yeast | AGP1-GFP MLPCN | LAP4-GFP MLPCN | MEP2-GFP yeast | Cmpd fluor yeast | CaMdr1 efflux inh | Cdr2 pump inh | Cdr1 pump inh
O=C(COc1ccccc1F)Nc1nnc(C2CCCC2)s1 | -0.1 | 100.7 | 106.3 | 114.5 | 123.4 | 106.7 | · | · | · | ·
Cc1ccc(Cn2ccc(NC(=O)c3cc(C4CC4)on3)n2)cc1 | 0.0 | 91.6 | 101.2 | 98.2 | 126.1 | 95.8 | · | · | · | ·
Cc1cc(C)c(S(=O)(=O)Nc2ccc(O)c(Sc3ncn[nH]3)c2)cc1C | -0.1 | 98.4 | 97.0 | 96.9 | 101.7 | 95.9 | 91.9 | -0.2 | 91.1 | 0.0
CN(C)c1ccc(CNS(=O)(=O)c2ccc3c(c2)NC(=O)CS3)cc1 | 0.8 | 93.7 | 101.4 | 97.3 | 97.9 | 111.9 | · | · | · | ·
N#C/C(=C\c1ccco1)C(=O)Nc1ccc(S(N)(=O)=O)cc1 | 0.4 | 87.0 | 93.7 | 94.9 | 93.7 | 95.5 | · | · | · | ·
CC(=O)c1c(N2CCOCC2)[nH]c(-c2ccccc2)nc1=S | 0.3 | 91.8 | 98.8 | 100.0 | 100.3 | 99.8 | 101.8 | -0.2 | 101.5 | 0.1
CC1CCCN(CCCNS(=O)(=O)c2ccc3c(c2)CCN3C(=O)C2CC2)C1 (stereo not given) | 1.4* | 69.8 | 81.5 | 15.9 | 87.9 | 114.8 | 115.3 | 0.3 | 110.2 | 0.2
Cc1nn(C)c(Sc2ccccc2N)c1[N+](=O)[O-] | 0.9* | 101.8 | 102.4 | 98.2 | 129.2 | 101.8 | 104.6 | -0.1 | 106.0 | -0.1

Compound activity as filed in PubChem BioAssay.
